# Assay outcomes: PubChem, National Center for Advancing Translational Sciences (NCATS)
# HCV inhibitor = qHTS Assay for Inhibitors of Hepatitis C Virus (HCV) | Huh7.5.1 HCVcc-Cre infection, luciferase reporter, 44 h | Potency, µM (highest dose often 41.8 µM), for the others: at the highest dose activity change, negative = inhibition, actives largely listed as inhibitors | 340,000 tested, 3.4% active | AID 651820, 2012; active = well fitted inhibition curve with a large enough effect; inconclusive = small, poorly fitted or top-dose-only effect, or another doubt; inactive = no such curve, though single readings can be large or run the other way; note: potency is the fitted concentration of half-maximal effect
#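 1,000 cells/well; 4 h culture; + compound; + HCVcc-Cre (~0.5 moi); 44 h; luciferase substrate, RT 15 min; read 15 sec.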
# Marburg entry inh = qHTS for inhibitors of binding or entry into cells for Marburg Virus | 300,000 tested, 1.8% active | Marburg virus pseudotyped entry inhibition, cell reporter | Potency, µM (top dose mostly 37.8 µM), without a hit: top-dose activity change, negative = inhibition, hits mostly inhibitors | AID 540276, 2011; calls by dose curve; tested in HEK293 cells; note: potency is the fitted concentration of half-maximal effect
# LASV entry inh = qHTS for Inhibitors of binding or entry into cells for Lassa Virus; Potency, µM (top dose mostly 37.9 µM), for inactives: at the highest dose activity change, negative = inhibition, hits mostly inhibitors; AID 540256, 2011; Lassa virus pseudotype entry inhibition, cell reporter; 300,000 tested, 1.2% active; calls by dose curve; tested in HEK293 cells; note: potency is the fitted concentration of half-maximal effect; nearly all actives have a fitted effect of over 50% in size
# Vaccinia mCherry = qHTS for Stage-Specific Inhibitors of Vaccinia Orthopoxvirus: mCherry Reporter Primary qHTS | Vaccinia virus mCherry reporter infection, fluorescence | Potency, µM (doses to about 36.5 µM), for the others: at the top dose activity change, negative = inhibition, hits mostly inhibitors | 310,000 tested, 0.63% active | AID 720579, 2013; calls by dose curve; tested in A549 cells; note: potency is the fitted concentration of half-maximal effect; nearly all actives have a fitted effect of over 35% in size
# HCMV inh = qHTS Assay for inhibitors of the human cytomegalovirus (HCMV) | HFF cells, HCMV-luciferase reporter, 72 h; stronger effect = lower value | activity change, negative = inhibition, % at 57.5 µM | 410,000 tested, 4.5% active; in the data active = activity change below about -60%; inconclusive = no clear call, values can overlap the other calls; inactive = above about -39%
#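 Steps: HFFs plated, 16 h 37C; compounds added; HCMV-luciferase added to MOI 1 PFU/cell; 72 h 37C; OneGlo reagent, 5 min room temperature; luminescence read, normalized to controls.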
# VACV Venus inh = qHTS for Stage-Specific Inhibitors of Vaccinia Orthopoxvirus: Venus Reporter Primary qHTS; Vaccinia virus Venus reporter expression, fluorescence; Potency, µM (series often up to 36.5 µM), for inactives: top-dose activity change, negative = inhibition, hits mostly inhibitors; 330,000 tested, 0.46% active; AID 720580, 2013; calls by dose curve; tested in A549 cells; note: potency is the fitted concentration of half-maximal effect; nearly all actives have a fitted effect of over 30% in size
# * = called active by the depositor; i = inactive; ? = inconclusive; · = no result given; [ ] = dose if it differs, or a comment. An excerpt weighted towards active compounds, which were near 7.8% of everything screened. % is set by controls: 0 for no effect and ±100 for the full control effect.
SMILES,HCV inhibitor,Marburg entry inh,LASV entry inh,Vaccinia mCherry,HCMV inh,VACV Venus inh
CN(CCC#N)Cc1cc(=O)oc2ccc3ccccc3c12,-30%,-15%[46.1 µM],21%[46.1 µM],i,-62*,0%
CN1C(c2ccccc2)CC(C)(O)CC1c1ccccc1 (stereo not drawn),·,·,·,·,-33,·
NC(=O)CC(NC(=O)Cc1ccc(Br)cc1)c1ccc(NCc2ccc(F)cc2)c([N+](=O)[O-])c1 (stereo not drawn),11µM*,·,·,0%,-39,-11%
COc1ccc(-c2noc(CCCC(=O)NC3CCCCC3)n2)cc1,?,?,-30%[46.1 µM],-18%,-72*,7%
COc1ccc(O)c(CN2CCC3(CCC(CNC(=O)c4ccco4)O3)CC2)c1 (stereo not drawn),·,·,·,-22%,·,-11%
Cc1cc(C)c2c(CC(=O)NC(C)C)coc2c1,11%,-18%[46.1 µM],-1%,-1%,-61*,1%
CC1CC(C)CN(C(=S)SCc2nc(N)nc(Nc3ccccc3)n2)C1 (stereo not drawn),?,?,3%,-15%[7.34 µM],-65*,-23%[7.34 µM]
Oc1ccc(C[C@H]2CN([C@@H](Cc3ccc(O)cc3)CN3CCC[C@@H]3CN3C(=S)NC[C@@H]3Cc3ccccc3)C(=S)N2CC2CCCCCC2)cc1,·,·,·,?,-97*,?
Cc1cc(C)n(-c2nnc(Nc3ccc(C)c(Cl)c3)c3ccccc23)n1,·,-4%[46.1 µM],3%[46.1 µM],-1%,-98*,-19%
COc1ccc(CCNC(=S)c2ccccc2)cc1OC,8.9µM*,1%,·,·,?,·
COc1cc(CN(C(=O)c2ccc(OC(C)C)cc2)c2ccccn2)cc(OC)c1OC,·,?,-13%[46.1 µM],-12%,-30,-20%
CN(C)C(=O)N1CCC(C(=O)NCc2ccc(F)cc2Cl)CC1,20%,-8%,1%,-17%,?,-16%
COc1cccc(-c2nc(-c3ccc4c(c3)-c3ccccc3S4(=O)=O)c(-c3ccccc3)[nH]2)c1OC,?,?,-11%,·,28,-19%
O=C(Nc1ccccc1SCC1CSc2nc3ccccc3c(=O)n21)c1cccc(Cl)c1 (stereo not drawn),-5%,?,2.5µM*,·,-96*,-30%
COc1cc2c(cc1NC(=O)CSc1nnc(Cc3cccs3)n1C)oc1ccccc12,10µM*,-30%,4%,·,22,-28%
O=C(Nc1ccc(Nc2ccccc2)cc1)c1cc([N+](=O)[O-])ccc1Cl,11µM*,·,·,·,43,·
Cc1sc2ncn(CC(=O)N3CCN(c4ccccc4F)CC3)c(=O)c2c1S(=O)(=O)N1CCN(c2ncccn2)CC1,·,-24%[46.1 µM],-4%[46.1 µM],-5%,?,1%
COc1ccccc1C(=O)Nc1c(C(=O)N2CCN(c3ccccc3F)CC2)oc2ccccc12,·,·,7%[46.1 µM],-16%,-17,-15%
CCc1cc2c(=O)c(-c3ccc4c(c3)OCCO4)coc2c(CN2CCCCC2C)c1O (stereo not drawn),6.3µM*,?,?,-22%,-62*,-5%
Cc1ccc(NC(=O)c2cc(S(=O)(=O)NCCC3=CCCCC3)ccc2F)cc1,?,?,?,-27%,-84*,?
CCOC(=O)C1(C)C=C(Nc2ccc(O)cc2)C(=O)N1c1ccc(O)cc1 (stereo not drawn),4%,?,-16%,i,-70*,-7%
CN(c1ccc(OCC(=O)N2CCCCC2)cc1)S(=O)(=O)c1cccs1,-8%,0%,?,i,-8,-17%
COc1cc2c(cc1OC)C(C)N(C(=O)c1c(C)noc1C)CC2 (stereo not drawn),-6%,·,·,·,?,·
COc1cc2c(C(=O)N3CCN(c4ccc(C)cc4)C(C)C3)cn(CC(C)C)c(=O)c2cc1OC (stereo not drawn),·,?,?,-28%,-18,-16%
Cc1ccc(S(=O)(=O)NC2CC(C)(C)NC(C)(C)C2)c(C)c1C,?,-30%,2%,-2%,-22,-14%
SMILES,HCV inhibitor,Marburg entry inh,LASV entry inh,Vaccinia mCherry,HCMV inh,VACV Venus inh
C=CCn1c(SCC(=O)Nc2cc3oc4ccccc4c3cc2OC)nnc1-c1cnccn1,13µM*,?,0%,·,-4,·
CCOc1ccc(S(=O)(=O)Nc2ccc3c(c2)CCCN3S(=O)(=O)c2ccc(C)cc2)cc1,·,·,?,-14%,-65*,-11%
COc1ccc(N=C2NC(=O)/C(=C/c3ccc(O)c(OC)c3)S2)cc1,-16%,?,3.7µM*,?,-64*,11%
CCOc1ccc(Cc2onc3c2C(=O)CC(C)(C)C3)cc1OCC,?,-15%[46.1 µM],-34%,-16%,25,-5%
COc1ccc(-c2nc(-c3ccc4c(c3)OCO4)[nH]c2-c2ccc(OC)cc2)cc1,8.9µM*,?,?,?,-102*,?
O=c1[nH]c(CSc2ccccn2)nc2c1oc1ccccc12,19%,?,5.6µM*,-7%,-23,11%
O=C(CC1C[C@H](C(=O)N2CCCCC2)[C@@]2(CCc3ccccc3)c3[nH]c4ccccc4c3CCN2C1=O)NCCc1ccccn1 (stereo partly drawn),-7%[8.37 µM],·,·,10µM*,-26,?
COc1ccc(CCNC(=O)CSc2ncc3c(n2)-c2cc(Cl)ccc2N(Cc2ccccc2)S3(=O)=O)cc1OC,·,·,17%[46.1 µM],-24%,-13,-28%
O=C(N/N=C/c1cc([N+](=O)[O-])ccc1O)C1CCCCC1,12%,?,?,-15%,-66*,-24%
Clc1cc2nc3ccccn3c2cc1Cl,25µM*,9%,16%,·,15,-19%
OC1(c2ccc(Cl)c(C(F)(F)F)c2)CCN(CCCC(c2ccc(F)cc2)c2ccc(F)cc2)CC1,·,·,·,·,-99*,·
Cc1cccc(C)c1NC(=O)N1CCC(C(N)=O)(N2CCCCC2)CC1,·,-24%[46.1 µM],4%[46.1 µM],6%,12,-5%
COc1ccc(CCNC(=O)CCCN2C(=O)c3ccccc3C2=O)cc1,-2%,-5%[46.1 µM],-29%,-2%,-81*,3%
